PubChem BioAssay AID2283197 (EPA ToxCast)
Calls of active or inactive are those of the source. How the source made its calls: active means hit-call score of the fitted dose curve at least 0.9, where 1 is the maximum; inactive means score below 0.9.

Molecular target: human Protein Kinase D2 (PKD2), PRKD2 (gene 25865) (UniProt Q9BZL6)
Assay: NVS_ENZ_hPKD2: NovaScreen (NVS) Enzymatic Assay for human Protein Kinase D2 (PKD2)
Protocol: NVS_ENZ_hPKD2 is a biochemical, single-readout assay that uses extracted gene-proteins in a cell-free assay. Measurements were taken 1 hour after chemical dosing in a 384-well plate.NVS_ENZ_hPKD2 is one of one assay component(s) measured or calculated from the NVS_ENZ_hPKD2 assay. It is designed to make measurements of enzyme activity, a form of enzyme reporter, as detected with fluorescence intensity signals by Fluorescence and electrophoretic mobility shift technology.Data from the assay component NVS_ENZ_hPKD2 was analyzed into 1 assay endpoint. This assay endpoint, NVS_ENZ_hPKD2, was analyzed in the positive analysis fitting direction relative to DMSO as the negative control and baseline of activity. Using a type of enzyme reporter, loss-of-signal activity can be used to understand changes in the enzymatic activity as they relate to the gene PRKD2. Furthermore, this assay endpoint can be referred to as a primary readout, because this assay has produced multiple assay endpoints where this one serves a enzymatic activity function. To generalize the intended target to other relatable targets, this assay endpoint is annotated to the kinase intended target family, where the subfamily is serine/threonine kinase. […]

Sequence of human Protein Kinase D2 (PKD2), PRKD2 (gene 25865) (Q9BZL6 whole entry, looked up): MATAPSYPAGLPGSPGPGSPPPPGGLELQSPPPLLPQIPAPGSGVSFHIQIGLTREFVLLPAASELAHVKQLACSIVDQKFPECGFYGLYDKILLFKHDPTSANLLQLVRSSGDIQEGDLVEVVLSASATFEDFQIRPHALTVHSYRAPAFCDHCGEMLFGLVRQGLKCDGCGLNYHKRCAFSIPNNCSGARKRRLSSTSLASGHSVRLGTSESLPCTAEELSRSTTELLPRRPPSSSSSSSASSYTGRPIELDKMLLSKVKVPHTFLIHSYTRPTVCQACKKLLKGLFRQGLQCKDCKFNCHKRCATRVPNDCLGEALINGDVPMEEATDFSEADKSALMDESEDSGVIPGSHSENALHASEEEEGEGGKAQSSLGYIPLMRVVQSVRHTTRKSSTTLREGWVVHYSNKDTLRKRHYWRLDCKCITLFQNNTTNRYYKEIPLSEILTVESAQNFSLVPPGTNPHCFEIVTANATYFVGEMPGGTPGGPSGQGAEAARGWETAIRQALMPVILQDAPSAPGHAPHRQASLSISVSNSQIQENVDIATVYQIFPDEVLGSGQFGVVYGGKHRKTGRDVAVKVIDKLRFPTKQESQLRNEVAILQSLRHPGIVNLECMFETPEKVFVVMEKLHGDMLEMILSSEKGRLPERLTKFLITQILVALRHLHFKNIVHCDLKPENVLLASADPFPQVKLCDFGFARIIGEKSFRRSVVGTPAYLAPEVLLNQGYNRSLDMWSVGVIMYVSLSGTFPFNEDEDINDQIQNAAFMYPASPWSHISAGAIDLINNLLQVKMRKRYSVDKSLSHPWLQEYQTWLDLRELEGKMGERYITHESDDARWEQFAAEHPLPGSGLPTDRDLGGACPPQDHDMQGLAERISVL

| SMILES | outcome |
| --- | --- |
| N#CSCSc1nc2ccccc2s1 | inactive |
| Oc1ccc(C(c2ccc(O)cc2)C(Cl)(Cl)Cl)cc1 | inactive |
